CYP2C9 act: CYP2C9 (human) activation | recombinant CYP2C9, luciferin-H conversion, luminescence; active compounds read high; factor 1 = untreated enzyme, 0 = blocked | activation factor at 5 µM | 1.4% of 96,000 active | AID 1024;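 active = activation factor of 2 or more for CYP2C9 at a 5 µM dose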;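 note: 0 = sulfaphenazole-blocked wells and 1 = vehicle-only wells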
Target sequence (P11712 whole entry, looked up): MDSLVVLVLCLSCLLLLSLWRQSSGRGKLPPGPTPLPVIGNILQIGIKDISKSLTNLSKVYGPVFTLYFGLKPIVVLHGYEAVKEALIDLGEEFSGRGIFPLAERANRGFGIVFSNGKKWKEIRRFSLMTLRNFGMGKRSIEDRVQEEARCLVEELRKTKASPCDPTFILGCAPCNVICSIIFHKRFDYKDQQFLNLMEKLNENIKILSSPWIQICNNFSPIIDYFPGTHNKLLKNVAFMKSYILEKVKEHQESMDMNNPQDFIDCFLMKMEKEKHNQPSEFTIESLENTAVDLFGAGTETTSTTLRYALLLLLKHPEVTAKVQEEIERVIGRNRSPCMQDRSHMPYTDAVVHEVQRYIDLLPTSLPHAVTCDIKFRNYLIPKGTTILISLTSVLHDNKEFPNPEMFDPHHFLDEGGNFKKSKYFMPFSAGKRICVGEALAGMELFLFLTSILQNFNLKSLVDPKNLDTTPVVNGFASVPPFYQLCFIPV
Measles CPE: protection of cells from measles virus; Measles virus-infected cells, CPE protection, absorbance; protection (pct of control), % at 4 µM; 1.5% of 140,000 active; AID 841; in the data active = protection mostly above about 24%, no sharp cut-off; inactive = mostly below about 26%
CYP2C9 inhib: blocks human cytochrome P450 2C9 | P11712 | CYP2C9 Supersomes, luciferin-H conversion, luminescence | inhibition, % at 5 µM | 20% of 96,000 active | AID 777;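 active = blocking of liver enzyme CYP2C9 beyond about 50% at 5 µM, limit read from the data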
CYP2C19 inhib: human CYP2C19 inhibition; CYP2C19 Supersomes, luciferin-H EGE luminescence, 30 min; 21% of 96,000 active; P33261; inhibition, % at 5 µM;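 active = CYP2C19 inhibition above a set limit at 5 µM in the primary screen, cut at about 50% in these data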;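 note: plate controls were negative control wells for no effect and 2.5 mM tranylcypromine positive control for full effect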
CYP2C19 act: increases human CYP2C19 enzyme activity; P33261; recombinant CYP2C19, luciferin-H EGE luminescence; active compounds read high; 0 = fully inhibited enzyme, 1 = untreated enzyme; activation factor at 5 µM; 96,000 tested, under 10 active; AID 1025;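 active = activation factor of at least 2 at 5 µM in the primary screen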;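 note: 0 = wells with 2.5 mM tranylcypromine and 1 = vehicle-only wells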
* marks the source's active call; other numbers are inactive results; nt = no result shown. In the library only some 22% were active in any assay of this set; here they are far more common.

SMILES	CYP2C9 act	Measles CPE	CYP2C9 inhib	CYP2C19 inhib	CYP2C19 act
Nc1ccc(S(=O)(=O)c2cccc(N)c2)cc1	2.4*	5	-142	15	0.8
O=c1oc(Nc2cccc(F)c2)nc2ccccc12	0.9	4	8	4	1
Cc1ccc(-c2csc3nc(SCC(N)=O)n(Cc4ccccc4)c(=O)c23)cc1	nt	17	nt	nt	nt
CCN(CC)CCNC(=O)c1ccc(N2CCCCC2)c(NS(=O)(=O)c2ccc(C)cc2)c1	0.6	8	42	46	0.5
COc1ccc(-n2cnnc2SCc2ncc(-c3ccccc3)o2)cc1	0.8	4	20	66*	0.3
Cc1oc(-c2ccccc2)nc1C(=O)OCC(=O)NC(=O)NCC(C)C	0.5	14	51*	25	0.8
Cc1cc(C)c2c(N)c(-c3nc4ccccc4[nH]3)sc2n1	0.4	0	57*	52*	0.5
COc1cc(C(=O)N/N=c2/sc3ccccc3n2C)cc(OC)c1OC	nt	14	nt	nt	nt
CCc1ccc(C2CC(c3ccccc3)n3ncnc3N2)cc1 (centres undefined)	0.5	23	48	88*	0.1
O=C(Cc1cccs1)N(c1ccc(Cl)cc1)C1C=CS(=O)(=O)C1 (centres undefined)	0.8	10	24	26	0.7
Clc1ccccc1-c1nnc2sc(-c3ccccn3)nn12	nt	17	nt	nt	nt
COc1cccc(NC(=O)CC2COc3ccccc3O2)c1 (centres undefined)	0.8	9	24	49	0.5
COCCNC(=O)c1c(N)n(CCC2=CCCCC2)c2nc3ccccc3nc12	0	3	96*	92*	0.1
COc1cc(CNn2c(C)n[nH]c2=S)cc(Cl)c1OCc1ccc(F)cc1	0.9	5	6	12	0.9
CCC(=O)Nc1nnc(SCc2ccc(F)cc2)s1	nt	17	nt	nt	nt
CON1C(=O)C(=O)N(OC)C(C)(C)C1(C)C	nt	17	nt	nt	nt
O=C(CN1CCC2(CC1)OCCO2)c1c[nH]c2ccccc12	1	4	3	81*	0.2
Cc1c(C(=O)NN2CCN(C)CC2)cccc1[N+](=O)[O-]	nt	19	nt	nt	nt
CCN1CCN(CC(=O)c2c[nH]c3ccc(C)cc23)CC1	0.5	2	51*	-19	1.2
CC(=O)Oc1ccc(/C=c2\sc3ncnn3c2=O)cc1	1	4	-3	-5	1.1
COc1ccc(C(=O)c2c[nH]c(C(=O)NCc3cccs3)c2)cc1	0.9	25	10	2	1
COC(=O)C1C(C(C)C)N(c2ccccc2)OC1(C)O (centres undefined)	1	1	-2	56*	0.4
Cc1ccc(NC(=O)c2nc[nH]c2C(=O)Nc2ccc(C)cc2)cc1	1.2	59*	-20	-16	1.2
COc1ccccc1NC(=O)N1CCCC(c2nc3c(nnn3Cc3ccc(C)cc3)c(=O)[nH]2)C1 (centres undefined)	0.7	18	27	67*	0.3
Cc1ccccc1N/C(SCc1ccc(Cl)cc1)=C(/C#N)C(=O)NCc1ccco1	0.4	26	55*	85*	0.2
SMILES	CYP2C9 act	Measles CPE	CYP2C9 inhib	CYP2C19 inhib	CYP2C19 act
C=CCn1c(SCC(=O)Nc2sc(C)c(C)c2C(=O)OCC)nnc1-c1sc(N)nc1C	0.4	8	62*	60*	0.4
CCOc1ccccc1OCCCNCc1ccco1	nt	15	nt	nt	nt
N#Cc1c(NC(=O)CSc2ncn[nH]2)sc2c1CCCCC2	0.3	6	71*	15	0.8
O=C(CC(=O)NC1CCCCC1)N/N=C/c1cccc2ccccc12	1	5	-2	6	0.9
O=c1n(-c2ccccc2)c(=O)n(Cc2ccccn2)n1Cc1ccccn1	1.2	16	-15	-5	1
Cc1ccc(S(=O)(=O)/C(C#N)=C/c2ccccc2OCc2ccccc2)cc1	nt	15	nt	nt	nt
O=C(CSc1nc(-c2ccccc2)c(-c2ccccc2)[nH]1)NCc1ccco1	0.5	8	50*	37	0.6
CCCn1c(=O)c2ccccc2n2c(Sc3nnnn3-c3ccccc3)nnc12	0.6	11	41	22	0.8
c1ccc2c(Cn3nnc4ccccc43)cccc2c1	2.5*	13	-147	26	0.7
CC(C)CCN(C)C1CCN(S(=O)(=O)c2cccc(C(F)(F)F)c2)CC1	0.7	15	28	52*	0.5
COc1ccc(-c2noc(-c3ccccc3F)n2)cc1	0.4	2	59*	10	0.9
Cc1cccc(-n2c(=S)[nH]c3c(oc4ccccc43)c2=O)c1	nt	16	nt	nt	nt
CCCCn1c(CCn2nc(C)c(Br)c2C)n[nH]c1=S	0.5	12	49	90*	0.1
CCOc1cc2c(cc1C(C)(C)C)NC(=O)CS2	1.1	19	-10	-1	1
CCOc1ccc(Br)cc1S(=O)(=O)Nc1ccc(N2CCOCC2)cc1	0.5	77*	54*	64*	0.4
O=C(Nc1ccccc1)N(Cc1ccccc1)Cc1ccccc1	0.7	10	28	3	1
CCn1c(SC)nc2c(c1=O)SC(C)C2 (centres undefined)	0.9	46*	12	9	0.9
COCCCNC(=O)C(=O)NCCCOC(C)C	1	7	-4	41	0.6
O=C(CSc1nc2ccccc2n1-c1ccccc1)NCC1CCCO1 (centres undefined)	0.3	25	72*	96*	0
C=CCn1c(=O)c2ccccc2n2c(SCc3cc(=O)n4ccsc4n3)nnc12	1	66*	-4	-9	1.1
COC(=O)c1ccc(OCC2c3cc(OC)c(OC)cc3CCN2C(=O)C2CC2)cc1 (centres undefined)	0.6	10	45	71*	0.3
O=c1c(-c2nc3ccccc3o2)c2oc3ccccc3n2c2ccccc12	0.9	5	6	8	0.9
Cc1ccc2nc3c(cc(C(N)=S)c(=N)n3CCCOC(C)C)c(=O)n2c1	0.5	8	49	81*	0.2
COC(=O)C1=C(C)OC(N)=C(C#N)C1c1ccccc1F (centres undefined)	0.8	4	16	64*	0.4
CCn1cc(C(=O)NCc2ccccn2)c(=O)c2cc(S(=O)(=O)N3CCCCC3)ccc21	0.5	10	48	10	0.9
COCC(=O)Nc1c(C(=O)Nc2cccc(OC)c2)oc2ccccc12	0.4	8	64*	11	0.9
O=C(c1cc2ccccc2oc1=O)N(Cc1ccco1)C1CCS(=O)(=O)C1 (centres undefined)	0.6	9	38	28	0.7
COc1cc2c(cc1OC)CN(CC(=O)Nc1ccc(C)cc1)CC2	0.4	4	60*	65*	0.4
COC(=O)COc1ccc2c(-c3cccc([N+](=O)[O-])c3)cc(=O)oc2c1	nt	7	nt	nt	nt
CCOC(=O)c1ccc(NS(=O)(=O)c2cnc[nH]2)cc1	0	27	98*	28	0.7

Compound activity (PubChem BioAssay)
